FUS yeast rescue = qHTS for Suppressors of FUS Proteinopathy: Primary screen using FUS-linked yeast assay; S. cerevisiae FUS-expressing, growth rescue, OD600, 24 h; Potency, µM (top dose mostly 76.6 µM), usual class: activators; actives 0.24% (n = 390,000); also: nearly all actives have a fitted effect of over 55% in size
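Galactose (2%) drives FUS expression in yeast precultured in raffinose; seeding density OD 0.005. Test compounds incubated 24hr at 30C and 99% humidity before absorbance at 600 nm was measured.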
aSyn rescue = qHTS of alpha-syn Inhibitors; Yeast expressing alpha-synuclein, growth rescue, BacTiter-Glo, 24 h; Potency, µM (top dose mostly 46.1 µM), most hits filed as activators; actives 0.14% (n = 370,000); also: nearly all actives have a fitted effect of over 65% in size
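Screening used galactose-induced yeast with toxic alpha-synuclein levels, exposed to compound for 24 hr at 30 deg C. Cell growth, read with BacTiter-Glo luminescence, gave the measured signal.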
Abeta rescue = qHTS for compounds that reverse cellular toxicity of Amyloid beta (A-beta) peptide in yeast: Primary Screen; yeast expressing A-beta42, growth rescue, OD600, 48 h; response scale: 0% DMSO, 100% iron-clioquinol control; Potency, µM (doses to about 46.1 µM), usual class: activators; actives 0.063% (n = 410,000); AID 1347071, 2019; also: nearly all actives have a fitted effect of over 55% in size
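Growth rescue measured by 600 nm absorbance after 48 h yeast culture at 30 C with compound. Values normalized between DMSO and an equimolar ferric chloride plus clioquinol control.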
TDP43 rescue = qHTS of TDP-43 Inhibitors; actives 1.8% (n = 410,000); TDP-43 expressing yeast growth rescue, BacTiter-Glo, 24 h; Potency, µM (titrated, usually from 46.1 µM), usual class: activators; also: nearly all actives have a fitted effect of over 50% in size
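Growth rescue of TDP-43-toxic yeast measured as ATP luminescence (BacTiter-Glo). Cells grown to mid-log in raffinose, induced in galactose at OD600=0.02, exposed to compound 24 hr at 30 deg C.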
Of the large screens only hits and unclear results are named; the others gave an inactive call; ! = a repeat was not active. Rows were chosen to be rich in hits. Some 2.1% of all compounds tested hit in one or more screens of this group. Calls follow the shape of the dose curve; as a rule, active = well fitted curve in the direction sought with a large enough effect; inconclusive = small, poorly fitted or top-dose-only effect, or another doubt; inactive = no such curve, though single readings can be large; an effect the other way counts as inactive or inconclusive.

O=C(Cn1nc2c(cc1=O)CCCC2)NCc1ccccc1	none (no result: aSyn rescue)
CCOCCCN(Cc1ccco1)C(=O)c1cc2c(s1)-c1c(C)cccc1OC2	none (no result: aSyn rescue)
O=C(COc1ccc2c(c1)CCC2)NCc1cccc(Cl)c1	TDP43 rescue 20µM
Cc1ccc(C2C=C(c3ccc(Cl)cc3)Nc3nc(NC(=O)c4ccco4)nn32)cc1 (stereo not given)	none (no result: aSyn rescue)
O=C1/C(=C/c2ccncc2)SC(=S)N1C1CCS(=O)(=O)C1 (stereo not given)	TDP43 rescue 12.6µM
Cc1ccc(S(=O)(=O)N(C)C[C@@H]2Oc3ncc(C#CCC(C)C)cc3C(=O)N([C@H](C)CO)C[C@H]2C)cc1	FUS yeast rescue 28µM, TDP43 rescue 25µM
COc1ccc(N2CCN(C(=O)c3cc4c(-c5cccc(OC)c5)nn(C)c4s3)CC2)cc1	FUS yeast rescue inconclusive, TDP43 rescue 16µM
CCN(CC)CCSc1nnc2c3cc(F)ccc3n(C)c2n1	none (no result: aSyn rescue)
CC(C)C[C@@H](CN1CCC[C@@H]1CN1C(=S)NC[C@@H]1Cc1ccc(O)cc1)N1C[C@H](Cc2ccc(O)cc2)N(CCc2ccccc2)C1=S	FUS yeast rescue 35µM
Cc1noc2ncnc(NCc3ccc(Cl)cc3)c12	TDP43 rescue inconclusive (no result: aSyn rescue)
O=C(CSc1nnc(-c2ccccc2)n1-c1ccc(Cl)cc1)c1ccc(F)cc1	none (no result: aSyn rescue, Abeta rescue, TDP43 rescue)
CC(C)C(=O)N1CCN(c2nc3ccc(Cl)cc3s2)CC1	TDP43 rescue inconclusive
CC(C)c1ccc(S(=O)(=O)Nc2cc3c(cc2NCc2ccccc2)n(C)c(=O)n3C)cc1	none (no result: aSyn rescue)
COC(=O)c1sccc1NC(=O)Nc1ccc(C)c(C)c1	TDP43 rescue 13µM
CC1=C(C(=O)N(C)C)CC(CC(=O)NCc2cccc3ccccc23)C(=O)N1Cc1ccc(C(C)(C)C)cc1 (stereo not given)	FUS yeast rescue inconclusive
COc1ccc(C2Nc3ccccc3C(=O)N2Cc2ccccc2)cc1COc1ccc([N+](=O)[O-])cc1 (stereo not given)	none (no result: FUS yeast rescue, Abeta rescue, TDP43 rescue)
O=C(Nc1ccccc1Oc1ccccc1)c1ccc(Br)o1	none
Cc1c(C(=O)NCc2ccc3c(c2)OCCO3)sc(=O)n1Cc1ccc2c(c1)OCO2	FUS yeast rescue inconclusive, TDP43 rescue inconclusive
C=CCc1cccc(/C=N/NC(=O)c2ccccc2Br)c1O	aSyn rescue inconclusive, Abeta rescue inconclusive, TDP43 rescue 16µM
CC(=O)COc1ccc2c(-c3ccccc3)cc(=O)oc2c1C	TDP43 rescue inconclusive
CCN(CC)c1nc(-c2ccc(C(C)(C)C)cc2)nc2ccccc12	none (no result: aSyn rescue)
Cc1ccccc1[C@@]1(C)ON(c2ccccc2C(F)(F)F)C1=O	none
CSc1ccc(CC2C(=O)Nc3ccccc32)cc1 (stereo not given)	TDP43 rescue 13µM (no result: aSyn rescue)
CC(=O)C(Cl)C(=O)Nc1ccccc1 (stereo not given)	TDP43 rescue 3.55µM
COc1ccc(-c2nnc(C3CCN(C(=O)c4ccccc4F)CC3)o2)cc1	TDP43 rescue inconclusive (no result: aSyn rescue)
COc1cc2c(cc1OC)CN(C(=O)Cc1c(F)cccc1Cl)CC2	TDP43 rescue 16µM
COc1ccc(-c2nn(C)c3sc(C(=O)N4CCN(c5ccccc5F)CC4)cc23)cc1OC	TDP43 rescue 20µM (no result: aSyn rescue)
COc1ccc(N2CC(NC(=O)C(c3ccccc3)c3ccccc3)CC2=O)cc1 (stereo not given)	none (no result: aSyn rescue)
Cc1cc(C)nc(/N=c2/ssnc2Cl)c1	TDP43 rescue 2.8µM (no result: FUS yeast rescue)
COc1cc(Cl)c(C)cc1NC(=O)c1c(C)oc2nc(C)nc(N3CCCC3)c12	none (no result: aSyn rescue)
O=C(Nc1ccc(Cl)cc1)N1CCC(c2ccccc2)C1 (stereo not given)	TDP43 rescue 11.2µM!
Cc1ccc(-c2cc(C(=O)OC3CCOC3=O)c3ccccc3n2)c(C)c1 (stereo not given)	TDP43 rescue 18µM
CCN1C=C(Cc2ccc(OC)cc2)C2=C(C1)C(c1ccc(OC)cc1)C(C#N)=C(N)O2 (stereo not given)	FUS yeast rescue 35µM
O=S1(=O)c2ccc(N3CCN(Cc4ccccc4F)CC3)cc2Oc2ccccc2CN1Cc1cn(Cc2ccc(F)cc2)nn1	none (no result: aSyn rescue, Abeta rescue, TDP43 rescue)
CCS(=O)(=O)c1ncc(Cl)c(C(=O)Nc2ccccc2)n1	TDP43 rescue 11µM (no result: aSyn rescue)
O=C(O)c1ccc(N/N=C/C(Br)=C/c2ccccc2)cc1	TDP43 rescue 11µM
O=C(Cn1nc(-c2ccccc2)ccc1=O)NCCc1ccccc1F	none (no result: aSyn rescue, Abeta rescue, TDP43 rescue)
O=C(Nc1ccc2c(c1)OCO2)C1Cc2c(-c3ccc4c(c3)OCO4)ccnc2O1 (stereo not given)	TDP43 rescue 28.2µM
Cc1ccc(Sc2ccc(CO)cc2[N+](=O)[O-])cc1	TDP43 rescue 14µM
O=C(Nc1nc2ccsc2c(=O)s1)C1CCC1	TDP43 rescue 10µM
Cc1ccccc1N1CCN(S(=O)(=O)c2ccccc2)CC1	TDP43 rescue 13µM
Cc1c(C(=O)Nc2cccc(Cl)c2)oc2ccc(S(=O)(=O)N(C)C3CCCCC3)cc12	none (no result: aSyn rescue)
O=C1c2ccccc2C(=O)N1CCc1csc(-c2ccccc2)n1	aSyn rescue inconclusive, TDP43 rescue 13µM
CCOC(=O)c1ccc(NC(=O)CSc2nc3ccccc3c(=O)n2CCNC(C)=O)cc1	none (no result: aSyn rescue)
O=C(CCl)N(Cc1ccccc1)c1ccccc1	TDP43 rescue 20µM
O=[N+]([O-])c1cc(/C=N/Nc2nc(N3CCCCC3)nc(N3CCCCC3)n2)ccc1O	TDP43 rescue 22.4µM
Cc1cccc(N2CCN(C(=O)COc3ccc4ccc(=O)oc4c3)CC2)c1C	TDP43 rescue inconclusive
Cc1cccc(NC(=O)Cn2cnc3ccc(S(=O)(=O)N4CCC(C)CC4)cc3c2=O)n1	FUS yeast rescue 35.5µM
COCCCNC(=O)c1c(NC(=O)c2cc(=O)c3ccccc3o2)sc2c1CCCC2	none (no result: aSyn rescue)
COc1ccc(OCCSc2nnc3sc4ccccc4n23)cc1	TDP43 rescue 16µM
CC(C)c1ccc(NC(=O)c2cnc3sc(N4CCCC4)nn3c2=O)cc1	none (no result: aSyn rescue)
Cc1ccccc1Cn1nnc(-c2ccc3c(c2)OCO3)n1	none
CNc1cc(C)c(C#N)c2nc3ccccc3n12	TDP43 rescue inconclusive
Cc1ccc(S(=O)(=O)c2c(C)cc(C)nc2Cl)c(C)c1	TDP43 rescue inconclusive
COc1ccc(N2CCN(C(=O)Cn3nc(Cc4cccnc4)c4ccccc4c3=O)CC2)cc1	none (no result: aSyn rescue)
Cc1cccc(N=C2NN=C(c3c(C)[nH]c4ccccc34)CS2)c1	FUS yeast rescue 11.2µM
COc1ccc(/C=C(\C#N)C(=O)NC(C)c2ccccc2)cc1O (stereo not given)	Abeta rescue inconclusive, TDP43 rescue 20µM
CCCn1c2ccccc2c2cnn(CC(=O)Nc3ccc(C)cc3Br)c(=O)c21	none (no result: aSyn rescue)
O=C(COC(=O)c1ccc2ncsc2c1)NCc1cccc(Cl)c1	TDP43 rescue 28µM
O=[N+]([O-])c1nn(-c2ccc(Cl)cc2)n(O)c1=NCc1ccccc1Cl	TDP43 rescue inconclusive
COc1cc(NC(=O)c2cnc(N)s2)cc(C(=O)Nc2cccc(C(F)(F)F)c2)c1	FUS yeast rescue inconclusive, TDP43 rescue inconclusive
COc1ccc(-c2coc3c(C(=O)Nc4ccc(OC)nc4)cccc23)c(C)c1	TDP43 rescue 35.5µM

Screens as filed in PubChem BioAssay.
